Common to all, as to assay: DAPPL (digital affinity profiling via proximity ligation, sequencing); 10 mM Tris-HCl pH 7.5, 50 mM NaCl, 1 mM DTT, 4% glycerol, room temperature, 30 min; GST-TFs on glutathione beads, 16-mer random dsDNA library, 0.1% formaldehyde crosslink after washing; high values mean tight binding
One experiment deals with T1, FEV (Homo sapiens, UniProt Q99581 1-238).
T1 sequence: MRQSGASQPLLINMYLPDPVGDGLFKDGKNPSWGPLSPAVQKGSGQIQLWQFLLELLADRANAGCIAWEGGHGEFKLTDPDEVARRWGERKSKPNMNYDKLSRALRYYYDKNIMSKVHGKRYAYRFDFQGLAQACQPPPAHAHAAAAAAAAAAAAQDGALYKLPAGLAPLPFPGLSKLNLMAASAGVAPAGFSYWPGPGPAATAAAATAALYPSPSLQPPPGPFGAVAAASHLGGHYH
As to conditions: protein: recombinant; tags: N-terminal GST; dsDNA, one strand shown. A digest of the protocol: (§1)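 Binding signal is given per hexamer as its read frequency for a factor divided by its frequency in the tag-only sample. GST-fused human transcription factors were expressed in yeast, captured on glutathione beads, barcoded with DNA and pooled with that sample, then incubated with 200 nmole of a 16-mer random double-stranded DNA library in Tris/NaCl/DTT/glycerol buffer for 30 min at room temperature. The pools were then washed, crosslinked, proximity-ligated, amplified by PCR and sequenced on an Illumina NextSeq500.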

A further experiment addresses ETV5 (Homo sapiens, UniProt P41161 1-510). As to conditions: protein: recombinant; tags: N-terminal GST; dsDNA, one strand shown. A digest of the protocol: as §1
The target of a further experiment is HSF1 (Homo sapiens, UniProt Q00613 1-529). The note with it: protein: recombinant; tags: N-terminal GST; chain copies: 3; dsDNA, one strand shown. The procedure, abridged: as §1
HSF1, sequence (Q00613 whole entry): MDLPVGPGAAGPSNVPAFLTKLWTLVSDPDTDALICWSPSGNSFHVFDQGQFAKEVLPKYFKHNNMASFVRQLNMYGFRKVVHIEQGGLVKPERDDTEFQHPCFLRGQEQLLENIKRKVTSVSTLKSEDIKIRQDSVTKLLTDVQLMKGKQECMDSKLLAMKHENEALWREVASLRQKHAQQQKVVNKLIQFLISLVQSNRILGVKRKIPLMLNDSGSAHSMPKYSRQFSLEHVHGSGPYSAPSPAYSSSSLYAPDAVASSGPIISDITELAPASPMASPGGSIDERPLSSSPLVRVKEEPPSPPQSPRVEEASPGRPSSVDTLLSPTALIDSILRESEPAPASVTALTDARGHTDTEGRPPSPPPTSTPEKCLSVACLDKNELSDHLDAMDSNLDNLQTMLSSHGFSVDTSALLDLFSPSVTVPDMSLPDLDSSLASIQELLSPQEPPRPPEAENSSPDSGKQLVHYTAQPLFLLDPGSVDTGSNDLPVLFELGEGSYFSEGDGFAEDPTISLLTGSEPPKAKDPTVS
The target in the next experiment is T2, SPIC (Homo sapiens, UniProt Q8N5J4 1-248).
T2 sequence: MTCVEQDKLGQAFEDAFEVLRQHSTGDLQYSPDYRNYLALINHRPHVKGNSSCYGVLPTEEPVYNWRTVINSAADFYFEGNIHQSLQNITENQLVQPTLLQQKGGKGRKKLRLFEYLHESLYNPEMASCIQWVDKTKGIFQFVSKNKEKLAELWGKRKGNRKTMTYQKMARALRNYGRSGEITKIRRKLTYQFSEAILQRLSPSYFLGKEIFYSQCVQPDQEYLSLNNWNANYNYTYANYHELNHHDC
The note with it: protein: recombinant; tags: N-terminal GST; dsDNA, one strand shown. The procedure, abridged:
as §1

The target in the next experiment is ELF4 (Homo sapiens, UniProt Q99607 1-663). The note with it: protein: recombinant; tags: N-terminal GST; dsDNA, one strand shown. The procedure, abridged:
as §1

Another experiment concerns the target T3, ELK4 (Homo sapiens, UniProt P28324-2 1-405).
T3 sequence: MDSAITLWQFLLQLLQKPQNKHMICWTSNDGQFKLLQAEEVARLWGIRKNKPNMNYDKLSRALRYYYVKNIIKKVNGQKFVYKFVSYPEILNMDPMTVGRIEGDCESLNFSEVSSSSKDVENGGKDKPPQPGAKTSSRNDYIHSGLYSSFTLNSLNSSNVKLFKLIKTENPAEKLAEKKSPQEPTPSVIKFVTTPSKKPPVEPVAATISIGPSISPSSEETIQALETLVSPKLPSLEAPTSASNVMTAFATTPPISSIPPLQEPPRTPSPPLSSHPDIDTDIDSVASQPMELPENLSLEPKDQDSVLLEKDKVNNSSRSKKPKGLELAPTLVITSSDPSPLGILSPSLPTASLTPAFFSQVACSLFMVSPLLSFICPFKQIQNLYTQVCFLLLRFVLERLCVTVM
The note with it: protein: recombinant; tags: N-terminal GST; dsDNA, one strand shown. A digest of the protocol:
as §1

For another experiment, the target named is T4, ETV2 (Homo sapiens, UniProt O00321 1-342).
T4 sequence: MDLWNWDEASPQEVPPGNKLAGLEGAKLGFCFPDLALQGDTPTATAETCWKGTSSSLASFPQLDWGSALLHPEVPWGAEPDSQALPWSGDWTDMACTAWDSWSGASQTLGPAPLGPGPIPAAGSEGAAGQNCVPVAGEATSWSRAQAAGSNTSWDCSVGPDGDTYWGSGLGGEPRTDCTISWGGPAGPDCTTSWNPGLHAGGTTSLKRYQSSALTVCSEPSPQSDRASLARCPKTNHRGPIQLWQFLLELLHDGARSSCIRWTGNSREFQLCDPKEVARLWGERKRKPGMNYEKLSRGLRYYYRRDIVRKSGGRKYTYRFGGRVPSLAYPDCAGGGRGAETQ
As to conditions: protein: recombinant; tags: N-terminal GST; dsDNA, one strand shown. A digest of the protocol: as §1

Another experiment addresses T5, ELF3 (Homo sapiens, UniProt P78545 1-371).
T5 sequence: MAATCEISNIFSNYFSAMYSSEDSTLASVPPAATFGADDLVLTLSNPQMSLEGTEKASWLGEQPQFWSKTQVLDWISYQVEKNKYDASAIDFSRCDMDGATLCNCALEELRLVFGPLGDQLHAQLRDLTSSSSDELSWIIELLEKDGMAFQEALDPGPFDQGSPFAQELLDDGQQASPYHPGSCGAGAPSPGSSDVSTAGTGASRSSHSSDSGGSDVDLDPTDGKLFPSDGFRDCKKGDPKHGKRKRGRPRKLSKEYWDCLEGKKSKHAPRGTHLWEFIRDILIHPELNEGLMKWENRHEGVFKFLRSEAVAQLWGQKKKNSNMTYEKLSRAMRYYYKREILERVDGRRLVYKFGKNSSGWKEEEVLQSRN
The note with it: protein: recombinant; tags: N-terminal GST; dsDNA, one strand shown. A digest of the protocol: as §1

In another experiment the target is CRX (Homo sapiens, UniProt O43186 1-299). As to conditions: protein: recombinant; tags: N-terminal GST; dsDNA, one strand shown. A digest of the protocol: as §1
CRX, sequence (O43186 whole entry): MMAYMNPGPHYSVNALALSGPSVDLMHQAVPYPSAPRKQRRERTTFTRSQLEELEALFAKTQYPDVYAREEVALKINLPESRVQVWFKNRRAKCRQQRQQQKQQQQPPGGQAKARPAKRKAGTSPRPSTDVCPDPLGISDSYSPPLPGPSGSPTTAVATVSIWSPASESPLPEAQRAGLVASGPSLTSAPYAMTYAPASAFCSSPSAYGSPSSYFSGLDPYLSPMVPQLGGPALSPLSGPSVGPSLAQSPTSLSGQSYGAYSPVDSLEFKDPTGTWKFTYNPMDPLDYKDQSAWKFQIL
The target in a further experiment is ETV1 (Homo sapiens, UniProt P50549 1-477). The note with it: protein: recombinant; tags: N-terminal GST; dsDNA, one strand shown. The procedure, abridged:
as §1

Another experiment has as its target T6, ERF (Homo sapiens, UniProt P50548 1-548).
T6 sequence: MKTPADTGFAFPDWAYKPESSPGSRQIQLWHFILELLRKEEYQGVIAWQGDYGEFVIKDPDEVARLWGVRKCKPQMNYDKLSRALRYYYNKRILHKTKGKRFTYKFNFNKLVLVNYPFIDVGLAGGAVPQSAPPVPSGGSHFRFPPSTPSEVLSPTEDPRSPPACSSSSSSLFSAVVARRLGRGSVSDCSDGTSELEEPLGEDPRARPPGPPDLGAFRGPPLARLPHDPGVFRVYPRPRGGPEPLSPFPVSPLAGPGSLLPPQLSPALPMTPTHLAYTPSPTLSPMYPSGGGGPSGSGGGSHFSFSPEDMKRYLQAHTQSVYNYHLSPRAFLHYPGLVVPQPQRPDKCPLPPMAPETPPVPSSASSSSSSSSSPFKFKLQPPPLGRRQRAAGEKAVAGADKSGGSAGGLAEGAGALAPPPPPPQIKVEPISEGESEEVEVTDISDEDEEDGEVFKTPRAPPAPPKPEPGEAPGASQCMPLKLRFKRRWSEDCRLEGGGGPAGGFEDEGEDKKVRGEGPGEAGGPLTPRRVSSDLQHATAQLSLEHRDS
As to conditions: protein: recombinant; tags: N-terminal GST; dsDNA, one strand shown. The procedure, abridged:
as §1

Another experiment addresses T7, ETV3L (Homo sapiens, UniProt Q6ZN32 1-361).
T7 sequence: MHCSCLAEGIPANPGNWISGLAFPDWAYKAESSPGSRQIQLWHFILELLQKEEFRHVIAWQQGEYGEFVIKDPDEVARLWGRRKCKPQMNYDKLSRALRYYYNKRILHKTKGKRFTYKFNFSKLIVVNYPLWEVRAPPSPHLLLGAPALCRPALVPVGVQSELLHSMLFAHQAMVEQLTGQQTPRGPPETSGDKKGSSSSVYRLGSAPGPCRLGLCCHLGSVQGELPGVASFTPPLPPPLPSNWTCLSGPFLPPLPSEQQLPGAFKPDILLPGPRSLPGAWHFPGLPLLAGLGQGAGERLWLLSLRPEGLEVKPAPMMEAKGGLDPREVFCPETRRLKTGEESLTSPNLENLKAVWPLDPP
The note with it: protein: recombinant; tags: N-terminal GST; dsDNA, one strand shown. A digest of the protocol: as §1

A further experiment has as its target T8, ETS2 (Homo sapiens, UniProt P15036 1-469).
T8 sequence: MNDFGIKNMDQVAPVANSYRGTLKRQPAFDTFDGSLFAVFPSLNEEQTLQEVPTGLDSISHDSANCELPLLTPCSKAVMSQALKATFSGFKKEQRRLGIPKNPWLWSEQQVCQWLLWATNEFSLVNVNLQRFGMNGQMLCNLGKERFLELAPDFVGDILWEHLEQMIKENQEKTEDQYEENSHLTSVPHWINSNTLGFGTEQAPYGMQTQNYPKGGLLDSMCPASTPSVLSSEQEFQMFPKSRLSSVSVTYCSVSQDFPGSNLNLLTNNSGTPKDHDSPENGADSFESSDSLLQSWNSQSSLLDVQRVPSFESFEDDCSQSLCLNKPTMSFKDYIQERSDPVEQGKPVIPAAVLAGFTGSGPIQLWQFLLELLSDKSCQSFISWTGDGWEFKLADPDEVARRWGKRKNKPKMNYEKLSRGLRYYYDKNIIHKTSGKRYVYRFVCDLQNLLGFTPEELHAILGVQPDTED
The note with it: protein: recombinant; tags: N-terminal GST; dsDNA, one strand shown. A digest of the protocol:
as §1

The target of a further experiment is T9, SPDEF (Homo sapiens, UniProt O95238 1-335).
T9 sequence: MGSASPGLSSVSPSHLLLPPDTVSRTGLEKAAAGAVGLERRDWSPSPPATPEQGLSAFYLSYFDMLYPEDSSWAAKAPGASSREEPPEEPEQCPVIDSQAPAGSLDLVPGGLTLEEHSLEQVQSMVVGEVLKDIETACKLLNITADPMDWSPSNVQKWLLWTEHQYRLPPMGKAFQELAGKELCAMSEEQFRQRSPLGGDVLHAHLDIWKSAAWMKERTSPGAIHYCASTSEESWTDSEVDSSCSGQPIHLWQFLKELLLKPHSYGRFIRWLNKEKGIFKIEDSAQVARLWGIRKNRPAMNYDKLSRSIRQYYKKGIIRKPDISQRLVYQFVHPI
The note with it: protein: recombinant; tags: N-terminal GST; dsDNA, one strand shown. A digest of the protocol: as §1

The next experiment addresses T10, ETV7 (Homo sapiens, UniProt Q9Y603 1-341).
T10 sequence: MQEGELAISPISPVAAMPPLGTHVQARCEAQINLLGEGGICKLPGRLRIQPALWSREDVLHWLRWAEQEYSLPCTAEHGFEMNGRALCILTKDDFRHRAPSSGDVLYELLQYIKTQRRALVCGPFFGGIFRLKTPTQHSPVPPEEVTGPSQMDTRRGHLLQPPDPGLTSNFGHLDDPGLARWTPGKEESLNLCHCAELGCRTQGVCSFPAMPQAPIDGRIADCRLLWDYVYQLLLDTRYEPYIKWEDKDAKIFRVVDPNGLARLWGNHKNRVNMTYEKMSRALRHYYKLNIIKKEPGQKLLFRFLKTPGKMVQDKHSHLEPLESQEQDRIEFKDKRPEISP
As to conditions: protein: recombinant; tags: N-terminal GST; dsDNA, one strand shown. A digest of the protocol:
as §1

In the next experiment the target is T11, ELF5 (Homo sapiens, UniProt Q9UKW6-2 1-255).
T11 sequence: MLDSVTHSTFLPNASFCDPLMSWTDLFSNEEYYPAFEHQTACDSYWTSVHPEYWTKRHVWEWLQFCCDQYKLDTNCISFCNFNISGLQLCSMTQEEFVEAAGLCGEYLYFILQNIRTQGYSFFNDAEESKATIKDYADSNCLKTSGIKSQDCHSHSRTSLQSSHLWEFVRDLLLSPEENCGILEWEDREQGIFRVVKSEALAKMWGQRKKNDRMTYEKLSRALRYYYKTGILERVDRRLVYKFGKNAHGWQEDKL
As to conditions: protein: recombinant; tags: N-terminal GST; dsDNA, one strand shown. A digest of the protocol:
as §1

For the next experiment, the target named is T12, ETV3 (Homo sapiens, UniProt P41162-2 1-143).
T12 sequence: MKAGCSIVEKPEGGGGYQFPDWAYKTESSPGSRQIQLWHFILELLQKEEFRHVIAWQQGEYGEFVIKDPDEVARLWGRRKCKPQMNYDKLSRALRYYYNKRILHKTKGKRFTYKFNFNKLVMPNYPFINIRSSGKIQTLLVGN
The note with it: protein: recombinant; tags: N-terminal GST; dsDNA, one strand shown. A digest of the protocol:
as §1

In the next experiment the target is ETV6 (Homo sapiens, UniProt P41212 1-452). The note with it: protein: recombinant; tags: N-terminal GST; dsDNA, one strand shown. A digest of the protocol: as §1
ETV6, sequence (P41212 whole entry): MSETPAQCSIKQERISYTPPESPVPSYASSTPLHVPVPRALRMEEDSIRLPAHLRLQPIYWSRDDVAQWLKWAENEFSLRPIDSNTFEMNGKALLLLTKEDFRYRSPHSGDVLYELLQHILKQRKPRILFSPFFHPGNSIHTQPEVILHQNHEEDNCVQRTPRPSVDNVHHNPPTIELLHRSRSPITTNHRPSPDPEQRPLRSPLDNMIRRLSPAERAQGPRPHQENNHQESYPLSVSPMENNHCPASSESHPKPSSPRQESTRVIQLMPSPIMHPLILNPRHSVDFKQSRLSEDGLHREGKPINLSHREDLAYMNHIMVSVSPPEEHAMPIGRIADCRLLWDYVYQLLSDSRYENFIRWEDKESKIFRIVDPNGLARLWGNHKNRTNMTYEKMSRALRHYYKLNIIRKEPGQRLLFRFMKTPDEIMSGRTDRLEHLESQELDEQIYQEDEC

ETV1, sequence (P50549 whole entry): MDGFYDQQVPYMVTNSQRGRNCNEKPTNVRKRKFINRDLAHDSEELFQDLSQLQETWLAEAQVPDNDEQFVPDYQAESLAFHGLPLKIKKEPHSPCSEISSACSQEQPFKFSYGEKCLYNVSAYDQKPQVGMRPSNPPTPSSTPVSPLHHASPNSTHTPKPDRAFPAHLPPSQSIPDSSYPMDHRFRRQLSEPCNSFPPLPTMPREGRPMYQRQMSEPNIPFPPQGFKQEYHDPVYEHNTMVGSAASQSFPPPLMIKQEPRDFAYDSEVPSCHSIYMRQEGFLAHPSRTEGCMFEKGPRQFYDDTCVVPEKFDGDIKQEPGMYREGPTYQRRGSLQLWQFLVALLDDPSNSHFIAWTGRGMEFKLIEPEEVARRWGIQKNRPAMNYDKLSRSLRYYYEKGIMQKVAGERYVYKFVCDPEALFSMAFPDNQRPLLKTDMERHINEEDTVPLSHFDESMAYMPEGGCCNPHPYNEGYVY
ETV5, sequence (P41161 whole entry): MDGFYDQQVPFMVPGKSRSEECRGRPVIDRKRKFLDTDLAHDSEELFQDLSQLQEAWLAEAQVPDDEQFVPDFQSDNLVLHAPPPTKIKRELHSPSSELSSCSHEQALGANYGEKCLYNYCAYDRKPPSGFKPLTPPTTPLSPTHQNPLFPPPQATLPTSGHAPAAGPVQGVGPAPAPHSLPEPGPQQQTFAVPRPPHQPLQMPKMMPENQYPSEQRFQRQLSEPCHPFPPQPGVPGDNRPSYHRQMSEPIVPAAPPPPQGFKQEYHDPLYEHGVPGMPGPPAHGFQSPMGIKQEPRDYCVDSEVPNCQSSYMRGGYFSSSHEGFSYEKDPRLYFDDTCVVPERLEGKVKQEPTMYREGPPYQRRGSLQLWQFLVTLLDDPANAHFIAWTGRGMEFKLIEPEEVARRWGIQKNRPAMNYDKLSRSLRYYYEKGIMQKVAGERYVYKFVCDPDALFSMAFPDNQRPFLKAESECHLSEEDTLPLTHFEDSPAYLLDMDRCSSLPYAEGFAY
ELF4, sequence (Q99607 whole entry): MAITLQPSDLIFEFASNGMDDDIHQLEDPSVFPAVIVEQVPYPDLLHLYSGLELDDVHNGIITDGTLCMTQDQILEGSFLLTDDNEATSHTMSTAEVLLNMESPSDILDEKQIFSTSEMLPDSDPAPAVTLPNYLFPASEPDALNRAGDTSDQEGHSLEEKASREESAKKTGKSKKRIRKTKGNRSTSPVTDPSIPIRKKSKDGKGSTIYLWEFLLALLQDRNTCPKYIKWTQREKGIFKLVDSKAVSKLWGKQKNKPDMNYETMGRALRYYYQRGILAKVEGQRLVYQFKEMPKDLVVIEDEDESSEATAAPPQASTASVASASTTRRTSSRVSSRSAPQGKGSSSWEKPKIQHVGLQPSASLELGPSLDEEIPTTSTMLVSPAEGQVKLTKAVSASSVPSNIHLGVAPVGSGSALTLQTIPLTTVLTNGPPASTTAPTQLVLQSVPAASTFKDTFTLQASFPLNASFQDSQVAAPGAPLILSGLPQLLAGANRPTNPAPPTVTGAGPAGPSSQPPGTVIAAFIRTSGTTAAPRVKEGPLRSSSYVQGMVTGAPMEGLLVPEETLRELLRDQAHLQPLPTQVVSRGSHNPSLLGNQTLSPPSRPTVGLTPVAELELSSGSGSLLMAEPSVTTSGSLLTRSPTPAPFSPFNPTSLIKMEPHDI

TCAATA: the binding signal with FEV is 1.15 fold enrichment (6-mer frequency, TF over GST control); with ETV5 it was 1.21 fold enrichment (6-mer frequency, TF over GST control); with HSF1, 1.18 fold enrichment (6-mer frequency, TF over GST control); with SPIC, 1.06 fold enrichment (6-mer frequency, TF over GST control); with ELF4 it was 1.17 fold enrichment (6-mer frequency, TF over GST control); with ELK4, 1.29 fold enrichment (6-mer frequency, TF over GST control). Also, the binding signal with ETV2 is 1.26 fold enrichment (6-mer frequency, TF over GST control); with ELF3, 1.23 fold enrichment (6-mer frequency, TF over GST control); with CRX, 1.34 fold enrichment (6-mer frequency, TF over GST control); in the experiment with ETV1 it was 1.24 fold enrichment (6-mer frequency, TF over GST control); with ERF it was 1.24 fold enrichment (6-mer frequency, TF over GST control); with ETV3L it was 1.24 fold enrichment (6-mer frequency, TF over GST control). Besides, the binding signal in the experiment with ETS2 is 1.15 fold enrichment (6-mer frequency, TF over GST control); with SPDEF it was 1.17 fold enrichment (6-mer frequency, TF over GST control); in the experiment with ETV7, 1.26 fold enrichment (6-mer frequency, TF over GST control); with ELF5, 1.08 fold enrichment (6-mer frequency, TF over GST control); in the experiment with ETV3 it was 1.23 fold enrichment (6-mer frequency, TF over GST control); in the experiment with ETV6 it was 1.14 fold enrichment (6-mer frequency, TF over GST control).

The values are drawn from PMC7862700, “An all-to-all approach to the identification of sequence-specific readers for epigenetic DNA modifications on cytosine”.
